# Screening results from PubChem.
# Hits are enriched below; roughly 1.8% of the tested compounds scored in any of these assays.
# RGS4 inhibitor: blocks human RGS4-accelerated GTP hydrolysis; Potency, µM (series often up to 114 µM), for the others: at the highest dose activity change, negative = inhibition, actives largely listed as inhibitors; actives 0.039% (n = 390,000); Transcreener GDP fluorescence polarization, RGS4-accelerated GTP hydrolysis; P49798; note: % is set by controls: 0 for no effect and ±100 for the full control effect; nearly all actives have a fitted effect of over 75% in size
#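 MLSMR compounds (23 nl, pin-transferred) preincubated 10 min at room temperature with a 500nM (2x) first reagent, then RGS4 at 900nM (2x) plus Transcreener GDP mix added; fluorescence polarization (620/688 nm) read before and after 90 min at 30 °C.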
# GLP1R cytotox: cytotoxic in the GLP-1 receptor inverse agonist counter-screen; HEK293 cAMP-luciferase reporter cells, luminescence, 24 h; Potency, µM (highest dose often 38.3 µM), for the others: at the highest dose activity change, negative = inhibition, actives largely listed as inhibitors; actives 0.13% (n = 410,000);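 note: loss of luciferase light is scored as toxicity; % is set by controls: 0 for no effect and ±100 for the full control effect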
#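 Luminescence readout: signal drop marks cytotoxicity. Plated cells grew 12 h at 37 °C, 5% CO2, received 23 nL compound for 24 h, then got luciferase reagent, read after 12 min at RT.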
# GLP1R ag: activates the human GLP-1 receptor; AID 624172; HEK293 GLP-1R CRE-luciferase, luminescence, 4-6 h; cells express a hypersensitive GLP-1R form; actives 0.007% (n = 380,000); Potency, µM (series often up to 45.6 µM), inactives show at the highest dose activation, usual class: activators; P43220; note: % of control where 0% means no effect
# PTHR1 ag: agonists of human PTHR1 parathyroid hormone receptor. Q03431. HEK293 GP2 PTHR1 cells, GloSensor cAMP luminescence, 1 h. Potency, µM (series often up to 115 µM), for the others: at the top dose activation, hits mostly activators. actives 0.075% (n = 410,000); note: nearly all actives have a fitted effect of over 55% in size
# Target sequence (Q03431 whole entry, looked up): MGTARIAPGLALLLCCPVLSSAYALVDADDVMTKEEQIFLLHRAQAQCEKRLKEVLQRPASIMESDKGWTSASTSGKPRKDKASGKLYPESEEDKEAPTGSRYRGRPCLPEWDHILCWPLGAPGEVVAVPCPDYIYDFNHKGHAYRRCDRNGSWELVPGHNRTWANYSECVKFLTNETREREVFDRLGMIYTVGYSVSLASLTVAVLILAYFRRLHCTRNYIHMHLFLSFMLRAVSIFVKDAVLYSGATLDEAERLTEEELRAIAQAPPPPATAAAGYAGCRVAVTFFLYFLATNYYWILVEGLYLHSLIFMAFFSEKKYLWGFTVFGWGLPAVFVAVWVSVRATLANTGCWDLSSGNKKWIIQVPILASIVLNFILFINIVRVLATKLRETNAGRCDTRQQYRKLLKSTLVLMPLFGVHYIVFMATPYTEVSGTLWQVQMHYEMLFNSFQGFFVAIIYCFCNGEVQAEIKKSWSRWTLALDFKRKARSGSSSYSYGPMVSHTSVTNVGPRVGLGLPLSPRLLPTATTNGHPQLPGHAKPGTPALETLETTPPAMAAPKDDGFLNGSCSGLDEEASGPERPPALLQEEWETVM
#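 HEK-293-derived GP2 cells expressing PTHR1 and a GloSensor cAMP reporter, 3,000/well, plated overnight, given luciferin plus IBMX (each 0.5 mM as added) for 1 h at 37 °C, then compound for 1 h at 37 °C. Luminescence was read after 15 min at room temperature.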
# GCN5L2 inh: inhibitors of human GCN5L2 histone acetyltransferase; Q92830; actives 0.21% (n = 390,000); Potency, µM (highest dose often 58.9 µM), for the others: at the highest dose activity change, negative = inhibition, most hits filed as inhibitors; GCN5L2 HAT assay, ThioGlo1 CoA-SH fluorescence; note: % is set by controls: 0 for no effect and ±100 for the full control effect
#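 Enzyme at 20nM final was mixed with library compounds for 15 min at room temperature. Peptide H3(1-25) at 75uM, acetyl-CoA at 70uM and ThioGlo1 at 50uM were then added. Plates were read immediately and after 20 min (Ex340nm/Em540nm).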
# GLP-1R inv ag: acts as inverse agonist at human GLP-1 receptor. actives 1.6% (n = 410,000). HEK293 GLP-1R CRE-luciferase, luminescence, 24 h; GLP-1R form is constitutively active. AID 624417. P43220. Potency, µM (series often up to 38.3 µM), for the others: top-dose activity change, negative = inhibition, actives largely listed as inhibitors; note: % is set by controls: 0 for no effect and ±100 for the full control effect; nearly all actives have a fitted effect of over 55% in size
#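 HEK293 cells stably co-expressing constitutively active GLP-1R and a cAMP-responsive luciferase reporter were seeded in DMEM with 10% Nu serum, given compounds after 12 h, and incubated 24 h at 37 deg C. Luminescence was then read.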
# The depositor's hits bear a star; i = inactive; ? = inconclusive; . = no result given; [ ] = dose if it differs, or a comment. Calls come from the whole dose curve; as a rule, active = well fitted curve in the direction sought with a large enough effect; inconclusive = small, poorly fitted or top-dose-only effect, or another doubt; inactive = no such curve, though single readings can be large; an effect the other way counts as inactive or inconclusive. Potency is the fitted concentration of half-maximal effect.
SMILES,RGS4 inhibitor,GLP1R cytotox,GLP1R ag,PTHR1 ag,GCN5L2 inh,GLP-1R inv ag
CN(C)c1nc(N)nc(-c2cccnc2)n1,2%,5%,13%,i,-3%,47%
CCOc1ccc(CCn2c3c(c(=O)[nH]c2=O)C(NC(=O)c2ccccc2)(C(F)(F)F)C(=O)N3)cc1OCC (stereo not given),-11%,2%,-2%,-5%,2%,7%
COc1ccc(C(=O)N/C(=C/c2cccnc2)C(=O)N2CCN(C)CC2)cc1OC,23%,-17%,-4%,i,?,4%
O=C(CSc1nnc(CNC(=O)c2cccs2)o1)Nc1ccc(F)cc1F,-30%,-1%,-1%,-8%,3%,6%
O=C(c1ccc(OC2CCN(CCc3ccccc3)CC2)cc1)N1CCCC(CCCO)C1 (stereo not given),32%,-14%,2%,10%,-3%,11µM*
O=C(COc1ccccc1)NC1CCCCCCC1,34%,0%,5%,-20%,-1%,11µM*
CCc1cccc(NC(=O)c2ccc(CNS(=O)(=O)c3ccc4c(c3)C(C)(C)C(=O)N4C)cc2)c1,-11%,-18%,.,-32%,-11%,10µM*
O=C(NCc1ccccc1)c1cc2sccc2n1Cc1ccc(F)cc1,-9%,3%,-3%,-35%,-2%,10µM*
CCCOc1cccc(C2c3c(oc4ccc(F)cc4c3=O)C(=O)N2CCc2ccc(OC)cc2)c1 (stereo not given),8%,5%,.,-14%,-8%,-11%
Cc1ccccc1-n1nnnc1SCC(=O)Nc1ccc(N2CCN(C)CC2)cc1,-17%[56.9 µM],-19%,-5%,-30%,-1%,1µM*
O=C1CCCCC1C(O)(C(=O)c1ccccc1)c1ccccc1 (stereo not given),.,1%,1%,-29%,.,10µM*
CCN(CC)C(=O)c1cc2c(=O)n3ccccc3nc2s1,-16%,90%,7%,-10%,-10%,33%
Cc1cc(F)ccc1-c1cc(C(=O)NCc2cccs2)[nH]n1,.,2%,6%,-12%,.,7%
C[C@H](NC(=O)CNC(=O)[C@@H](NC(=O)[C@H](Cc1ccccc1)NC(=O)CNC(=O)CNC(=O)[C@@H](N)Cc1ccccc1)[C@@H](C)O)C(=O)N[C@@H](CCCN=C(N)N)C(=O)N[C@@H](CCCCN)C(=O)N[C@@H](CO)C(=O)N[C@@H](C)C(=O)N[C@@H](CCCN=C(N)N)C(=O)N[C@@H](CCCCN)C(N)=O,.,.,.,.,-8%,.
COc1ccc(NC(=O)CN2C(=O)C(c3ccc(C)cc3)=NC23CCCCCC3)cc1Cl,10%,-7%,.,-16%,-6%,11µM*
C[N+](C)(CCCCCC[N+](C)(C)C1c2ccccc2-c2ccccc21)C1c2ccccc2-c2ccccc21,.,.,-5%,.,.,.
CCC(=O)OCC(=O)[C@@]1(OC(=O)CC)[C@H](C)C[C@@H]2[C@H]3CCC4=CC(=O)C=C[C@]4(C)[C@]3(Cl)[C@@H](O)C[C@@]21C,.,.,.,.,0%[21.4 µM],.
Cc1ccc(S(=O)(=O)N(CC(=O)Nc2cccnc2)c2cccc([N+](=O)[O-])c2)cc1,-21%,?,15%,-22%,-23%,?
CCN(CC)CCN(Cc1cc2cc(C)c(C)cc2[nH]c1=O)C(=S)NCc1ccco1,-24%,?,13%,i,-2%,10µM*
CN(CC(=O)NCCc1ccc(F)cc1)Cc1ccc(Br)cc1,-17%,5%,21%,-4%,0%,10µM*
COc1cc(C2CC(=O)N(Cc3ccc(F)cc3)c3ccccc3S2)cc(OC)c1OC (stereo not given),13%,4%,-7%,-42%,-9%,11µM*
O=P(O)(O)OC(Cn1cncn1)(Cn1cncn1)c1ccc(F)cc1F,.,.,-2%,.,.,.
NC(=S)N/N=C/c1c(O)ccc2ccccc12,-24%,-14%,-4%,i,0%,-37%
